Source: PubChem (National Center for Advancing Translational Sciences (NCATS))
POLB inh – DNA polymerase beta (human) inhibition; P06746; Pol beta primer extension/strand displacement, fluorescence kinetic; Potency, µM (titrated, usually from 114 µM), for the others: top-dose activity change, negative = inhibition, most hits filed as inhibitors; actives 1.3% (n = 340,000); also: potency is read from the fitted curve at half-maximal effect; % is scaled to controls: 0 for no effect and ±100 for the full control effect
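Preincubation: enzyme (10 nM) with compound, 15 min, RT. Reaction: substrate added to 50 nM final. Reads: 0 and 10 min. Analysis: normalized, Hill fit.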
WRN inhibitor – blocks human WRN helicase; AID 651768; actives 0.46% (n = 360,000); Potency, µM (titrated, usually from 114 µM), without a hit: top-dose activity change, negative = inhibition, most hits filed as inhibitors; Q14191; WRN helicase unwinding, fluorescent forked duplex, kinetic; also: potency is read from the fitted curve at half-maximal effect; % is scaled to controls: 0 for no effect and ±100 for the full control effect; nearly all actives have a fitted effect of over 55% in size
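Kinetic fluorescence helicase assay: unwinding of a quenched forked DNA duplex (100 nM final) with 2 mM ATP final raises red fluorescence (525/598 nm). Compounds sat 15 min at room temperature with 20 nM WRN beforehand.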
PI5P4Ka inh – blocks human PI5P4K alpha kinase activity | P48426 | PI5P4Kalpha enzyme, ADP-Glo luminescence, 60 min; stronger effect = lower value | max response, % | actives 1.2% (n = 330,000) | AID 652105; active = max response of -50% or lower; inconclusive = between -30% and -50%; inactive = -30% or higher; also: value at the top dose of about 77 µM; % is scaled to controls: 0 for no effect and ±100 for the full control effect
Target sequence (P48426 whole entry, looked up): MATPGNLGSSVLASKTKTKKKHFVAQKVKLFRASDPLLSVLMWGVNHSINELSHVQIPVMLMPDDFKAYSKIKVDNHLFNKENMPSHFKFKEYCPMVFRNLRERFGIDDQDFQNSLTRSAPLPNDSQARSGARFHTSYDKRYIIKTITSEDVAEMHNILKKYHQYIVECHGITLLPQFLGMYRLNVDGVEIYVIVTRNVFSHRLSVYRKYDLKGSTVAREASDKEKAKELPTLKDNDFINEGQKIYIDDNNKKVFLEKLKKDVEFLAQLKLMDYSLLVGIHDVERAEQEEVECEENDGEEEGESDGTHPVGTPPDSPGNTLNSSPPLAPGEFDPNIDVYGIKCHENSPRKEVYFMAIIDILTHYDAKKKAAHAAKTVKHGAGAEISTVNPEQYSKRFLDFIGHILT
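Reactions run in 0.038 M HEPES pH 7.4, 0.28 mM EGTA, 0.1% CHAPS and 5% DMSO, with PI5P4Kalpha, substrate, compound and 5 microM ATP final, one hour at room temperature. Readout is ADP-Glo luminescence.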
Pol kappa inh – inhibitors of human DNA polymerase kappa; purified Pol kappa, fluorescent DNA synthesis assay, 10 min; Potency, µM (titrated, usually from 107 µM), for inactives: at the top dose activity, negative = inhibition, usual class: inhibitors; actives 0.53% (n = 400,000); also: potency is read from the fitted curve at half-maximal effect; % is scaled to controls: 0 for no effect and ±100 for the full control effect
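Here, compound and 10 nM enzyme are combined for 15 min at room temperature; adding 50 nM substrate (final) starts DNA synthesis, tracked by fluorescence at 0 and 10 min against buffer-only wells.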
POLH inh – DNA polymerase eta (human) inhibition; AID 588591; Q9Y253; Potency, µM (highest dose often 114 µM), for the others: at the top dose activity change, negative = inhibition, actives largely listed as inhibitors; recombinant Pol eta, fluorescent DNA replication assay; actives 1.2% (n = 390,000); also: potency is read from the fitted curve at half-maximal effect; % is scaled to controls: 0 for no effect and ±100 for the full control effect
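Fluorescent replication assay: 50 nM final substrate added after a 15 min room-temperature compound preincubation with 10 nM enzyme. Signal taken at 0 min and again at 10 min.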
Pol iota inh – inhibitors of human DNA polymerase iota; Q9UNA4; Pol iota fluorescent replication assay, 10 min; Potency, µM (highest dose often 115 µM), for the others: at the highest dose activity, negative = inhibition, usual class: inhibitors; actives 1% (n = 390,000); AID 588590; also: potency is read from the fitted curve at half-maximal effect
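Pol iota at 10 nM preincubated 15 min with compounds at room temperature; reaction started with fluorescent substrate, 50 nM final. Fluorescence read kinetically at 0 and 10 min; buffer-only wells as negative control.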
* hit, by the source's call; ? = inconclusive; · = no result given; ! = not confirmed by another sample; [ ] = remark or other dose. Hits are enriched below; roughly 2.8% of the tested compounds scored in any of these assays. Unless noted, calls follow the shape of the dose curve; as a rule, active = well fitted curve in the direction sought with a large enough effect; inconclusive = small, poorly fitted or top-dose-only effect, or another doubt; inactive = no such curve, though single readings can be large; an effect the other way counts as inactive or inconclusive.

SMILES	POLB inh	WRN inhibitor	PI5P4Ka inh	Pol kappa inh	POLH inh	Pol iota inh
Cc1ccc(NC(=O)CSc2nnc(-c3ccc([N+](=O)[O-])cc3)o2)c(C)c1	-12%	·	·	6%	·	2%
C=C(c1ccc2ccccc2n1)c1cccs1	·	·	·	-22%	·	75%
O=C1/C(=C\c2ccco2)SC(=S)N1C1CCCCC1	45µM*	·	·	·	·	·
CS(=O)(=O)c1ccc2nc(NC(=O)c3ccc(=O)[nH]c3)sc2c1	-21%	-17%	-27	-17%	50µM*	50µM*
O=C(NC1CCCCC1)C(c1cccc2ccccc12)n1c(=O)c(-c2ccco2)nc2ccccc21 (centres undefined)	·	-7%	-82*	·	·	·
COc1ccc(N=Cc2c(O)n(-c3cccc(C)n3)c(=O)c3ccccc23)c(OC)c1	?	-9%	-2	-12%	?	36%
Cc1c(Cl)cccc1NC(=S)N1CCN(C(=O)c2ccco2)CC1	79µM*	-31%	-3	3%	-3%	18%
COc1cc([C@H]2Oc3cc([C@H]4Oc5cc(O)cc(O)c5C(=O)[C@@H]4O)ccc3O[C@@H]2CO)ccc1O	23%	-7%	-27	0%	-8%	?
O=c1c(C=NCc2ccccc2)c(NCc2ccccc2)nc2ccccn12	32%	-13%	5	-13%	-5%	-17%
COC(=O)CCC(=O)OC1(C)C(=O)C=C2C=C(c3ccsc3)OC=C2C1=O (centres undefined)	·	?	-98*	20µM*	5µM*	14µM*
COc1cccc(NC(=O)c2cc(-c3ccc(C)o3)nc3ccccc23)c1	?	-28%	?	?	79µM*	?
CCn1c(=O)c2sccc2n2c(CCC(=O)N3CCN(c4ccccc4OC)CC3)nnc12	10%	·	·	-17%	-7%	7%
O=C(C[n+]1ccc(C(=O)N/N=C/c2ccc(O)cc2)cc1)c1ccccc1	56µM*	-23%	4	-13%	?	38%
COc1cc([N+](=O)[O-])cc(/C=N/NC(=O)c2ccc(C)nc2)c1O	-27%	-2%[11.6 µM]	-6	-25%	?	?
CC(C)NC(=O)C1=CC(c2ccc3c(c2)OCO3)=NS(=O)(=O)N1C	-3%	·	·	-14%	?	42%
C=C1CC2COC(=O)C2(Cc2ccc3ccccc3c2)C1 (centres undefined)	·	·	·	7%[60.1 µM]	·	·
COc1ccccc1NC(=O)Cn1cc(S(=O)(=O)Cc2ccccc2)c2ccccc21	?	·	·	-23%	79µM*	-15%
O=S(=O)(Nc1nc2ccccc2nc1Nc1cccc(S(=O)(=O)N2CCCCC2)c1)c1ccccc1	?	-31%[57.1 µM]	-16	-16%	89µM*	?
CCCCC[C@H](O)/C=C/[C@H]1C=CC(=O)[C@@H]1C/C=C\CCCC(=O)O	3.2µM*	·	·	2%[19.4 µM]	·	·
Cc1c(C#N)c(O)[nH]c(=O)c1N=Nc1ccc(Br)cc1C(=O)O	-3%	-29%	-59*	-6%	?	-2%
CC(=O)Nc1ccc(S(=O)(=O)Nc2nc3ccccc3nc2Nc2ccc(S(N)(=O)=O)cc2)cc1	22%	-12%	-7	-13%	-7%	155%
Cc1ccc(Cn2c(C(=O)O)c(CNCc3cccs3)c3ccc(C)cc32)cc1	-2%	·	·	-8%	-20%	-19%
O=c1[nH]c(COc2ccccc2)nc2ccccc12	14%	1%	-1	-6%	-3%	-10%
CC1=C(C(=O)OC(C)C)C(c2ccco2)NC(=O)N1 (centres undefined)	50µM*	-24%	?	-13%	?	?
COc1ccc(NC(=O)CSc2ccc(-c3sc(C)nc3C)nn2)cc1OC	25µM*	-1%	-5	-18%	-7%	?
SMILES	POLB inh	WRN inhibitor	PI5P4Ka inh	Pol kappa inh	POLH inh	Pol iota inh
C/C(=N\NC(=O)c1cc2ccccc2cc1O)c1ccc2c(c1)OCO2	?	-39%	-67*	?	0%	?
CCOC(=O)C1CCN(c2ncnc3c2cnn3C)CC1	79µM*	7%	-10	-5%	-7%	-7%
S=c1[nH]nc(-c2cccc(Cl)c2)n1/N=C/c1ccc(-c2ccccc2Br)o1	22%	5%	-2	0%	?	3%
CCOc1ccccc1-c1ccc(C(=O)O)s1	·	·	·	-5%	·	·
CCOc1ccc(/C=N/NC(=O)c2cc3c(OC)cc(OC)cc3[nH]2)cc1OC	?	-26%	2	-8%	?	24%
O=C(N/N=C/C(Br)=C/c1ccccc1)c1n[nH]c2c1CCC2	3%	-21%	·	?	?	3.5µM*
O=C(O)c1cccc(NC(=S)NC(=O)c2ccc(-c3ccc(Cl)cc3)o2)c1	?	?	-19	-31%	?	?
O=[N+]([O-])c1ccc(Cn2cc(-c3cccc(C(F)(F)F)c3)nn2)cc1	-4%	-5%	14	?	-9%	89µM*
COc1cccc(CSc2nc(-c3ccccc3F)nc3c2Cc2c(CO)cnc(C)c2O3)c1	18%	·	·	1%	0%	16%
COc1cc(C2CC(=O)Nc3c2c(=O)[nH]c2ncnn32)ccc1O (centres undefined)	28%	·	·	7%	-10%	-22%
O=C(CSc1ccc2nc(-c3ccccc3)cn2n1)Nc1cccc(F)c1	-1%	·	·	-8%[60.1 µM]	-15%	-2%
COC(=O)c1ccc(CCc2cc(O)ccc2O)cc1	·	56µM*	?	-5%	-5%	16%
O=C(NCc1ccccc1Cl)C1CCN(S(=O)(=O)c2ccc3c(c2)CCCN3C(=O)C2CCC2)CC1	12%	·	·	-3%[60.1 µM]	-15%	29%
CC(=O)c1cc(O)c2ccccc2c1O	?	-12%[11.6 µM]	?	3%	89µM*	4%
CC1OC(OC2C(Oc3c(-c4ccc(O)cc4)oc4cc(O)cc(O)c4c3=O)OC(COC3O[C@@H](C)[C@H](O)[C@@H](O)C3O)C(O)C2O)C(O)C(O)C1O (some centres undefined)	·	-1%	6	-3%	-14%	5%
CCNc1nc(NCC)n2c(SCC(=O)Nc3ccccc3Cl)nnc2n1	·	-5%	-11	-2%	-9%	-20%
COc1ccc(OC)c(Nc2nc(=O)c3cccnc3s2)c1	2%	0%	-89*	-18%	-6%	?
O=C(Nc1ccc(-c2cn3ccccc3n2)cc1)c1cccs1	10µM*	-10%[11.6 µM]	-10	?	?	?
Cc1ccsc1C(=O)OCC(=O)NCc1ccco1	0%	2%	-7	4%	-24%	155%
COc1ccc(-n2c(SCC(=O)C(C)(C)C)nc3c(sc(=S)n3-c3ccccc3)c2=O)c(OC)c1	-4%	-16%	-13	1%	-5%	11µM*
